High-throughput results as filed in PubChem.
Pf growth 96h: inhibits malaria parasite growth, 96 h | P. falciparum luciferase reporter growth, 96 h | Potency, µM (doses to about 28.7 µM), actives largely listed as inhibitors | 6.9% of 320,000 active; active = well fitted inhibition curve with a large enough effect; inconclusive = small, poorly fitted or top-dose-only effect, or another doubt; inactive = no such curve, though single readings can be large or run the other way
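P. falciparum expressing integrated firefly luciferase, in erythrocytes at 2% hematocrit, 0.05% parasitemia, incubated with compounds 96 h at 37 C, 5% CO2. Growth inhibition read as loss of luminescence; two-generation exposure targets delayed-death apicoplast inhibitors.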
NS1 function inh: blocks influenza NS1 protein function. Potency, µM (highest dose often 46.1 µM). 0.4% of 270,000 active. AID 2326; note: actives are rising curves; nearly all actives have a fitted effect of over 50% in size
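Read-out: OD600 growth recovery of NS1-expressing budding yeast. Cells grown overnight at 30C in -URA glucose medium, washed, resuspended and diluted 1:100 in 2% galactose assay medium, pH 6.0. Same strain lacking NS1 served as positive control.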
Pf growth 48h: inhibits P. falciparum growth in the first generation, 48 h. P. falciparum luciferase growth in erythrocytes, 48 h. Potency, µM (titrated, usually from 28.7 µM), most hits filed as inhibitors. 5.9% of 310,000 active. AID 504832; active = well fitted inhibition curve with a large enough effect; inconclusive = small, poorly fitted or top-dose-only effect, or another doubt; inactive = no such curve, though single readings can be large or run the other way
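Here the parasites carry a stable luciferase gene and grow inside erythrocytes in Albumax-based RPMI medium with compound for one erythrocytic cycle. Activity is scored as loss of luminescent signal.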
SARS PLP yeast: inhibitors of SARS-CoV papain-like protease in yeast; Potency, µM (titrated, usually from 32.9 µM), most hits filed as activators; S. cerevisiae expressing SARS-CoV PLpro, growth rescue; AID 485353; 0.19% of 330,000 active; note: nearly all actives have a fitted effect of over 55% in size
Numbers stand for hits; . = inactive; ? = inconclusive; / = no result given; [ ] = dose if it differs, or a comment. Only some compounds are listed: those with a hit (about 10% of all), similar ones and a draw of the others. Unless noted, calls come from the whole dose curve.

SMILES | Pf growth 96h | NS1 function inh | Pf growth 48h | SARS PLP yeast
O=C1c2ccccc2C(=O)N1CCc1c[nH]c2ccccc12 | . | . | . | .
C#CCOCCOCCOCCNc1nc(N2CCN(C(=O)CCCCCCCCCCNC(=O)Cn3cc(C[C@@H](C)O)nn3)CC2)nc(N2CCN(C(=O)CCCCCCCCCCNC(=O)[C@H](CCCN=C(N)N)n3cc(C[C@@H](C)CC)nn3)CC2)n1 | 1µM | / | 1.3µM | .
Cc1ccc(C)c(OCC(=O)Nc2ccccc2N2CCCC2)c1 | ? | . | ? | .
CC(C)NCC(O)c1ccc(O)c(O)c1 (stereo unspecified) | ? | ? | ? | .
CCCCN1C=C(C(=O)OC)C(c2ccccc2C(F)(F)F)C(C(=O)OC)=C1 | 0.522µM | . | / | .
CCCN1C/C(=C/c2cccc([N+](=O)[O-])c2)C(=O)/C(=C/c2cccc([N+](=O)[O-])c2)C1 | ? | . | 15µM | .
CC(C)C(NC(=O)c1ccc(F)cc1)C(=O)Nc1cccnc1 (stereo unspecified) | . | / | . | .
CCOc1ccc(CC(=O)NNC(=S)NC)cc1Br | . | . | . | .
N#Cc1nc(-c2ccccc2F)oc1NCCN1CCOCC1 | 9.28µM | . | / | .
Cc1ccc(C)c(COC(=O)CCN=C2NS(=O)(=O)c3ccccc32)c1 | . | / | . | .
COc1ccc(NC(=O)c2ccc(C)cc2Cl)c([N+](=O)[O-])c1 | 3.7µM | . | . | ?
Nc1nonc1-n1nnc(C(=O)N/N=C/c2ccc(Br)cc2)c1-c1ccc2c(c1)OCO2 | 0.059µM | . | 0.21µM | .
COc1ccc(C2=NN(C(=O)c3ccncc3)C(c3ccccc3O)C2)cc1 (stereo unspecified) | ? | . | ? | /
O=C(C[n+]1cc(-c2ccc(F)cc2)n2c1CCC2)N1c2ccccc2Sc2ccccc21 | ? | . | 13µM | .
O=C(NCCCn1ccnc1)c1ccc2ccccc2c1 | 12µM | . | . | .
Cc1cc(C)cc(NC(=S)N2CCC(NC(=O)c3ccco3)CC2)c1 | . | . | . | .
Cc1ccc(C)c(S(=O)(=O)N2CCCOC2CNC(=O)C(=O)NCc2ccco2)c1 (stereo unspecified) | . | . | ? | .
COc1cccc(NC(=O)Cn2nnc(C(=O)Nc3ccccc3)c2N)c1 | ? | . | ? | .
CC(=O)Nc1ccc(S(=O)(=O)NCC(=O)OC(C)c2ccccc2Cl)cc1 (stereo unspecified) | . | . | . | .
CCN1C=C(Cc2ccc(F)cc2)C2=C(C1)C(c1ccc(F)cc1)C(C#N)=C(N)O2 (stereo unspecified) | ? | . | / | .
Cc1cccn2c(CN[C@H]3CCCCNC3=O)c(C(=O)N3CCOCC3)nc12 | 9.3µM | . | . | .
CN1CCN(c2cc(-c3ccccc3)nc3cc(-c4ccc(F)cc4)nn23)CC1 | . | . | / | .
Cc1c(/C=N/NC(=O)c2ccccc2O)c2ccccn2c1C(=O)c1ccc(F)cc1 | ? | ? | 8.28µM | .
O=C(Nc1ccc2c(c1)OCO2)C1CC(c2ccccc2Cl)=NO1 (stereo unspecified) | . | . | . | .
Cc1cc(C)c(C)c(OCCCCN(C)Cc2ccccc2)c1 | 13.1µM | . | ? | .
SMILES | Pf growth 96h | NS1 function inh | Pf growth 48h | SARS PLP yeast
CCOC(=O)N/N=C/c1ccc(Oc2ccccc2)cc1 | ? | / | ? | .
Cc1cccc(NC(=O)CN(CC2CCCO2)C(=O)c2ccc(S(C)(=O)=O)cc2)c1C (stereo unspecified) | . | / | . | .
COc1cc([N+](=O)[O-])ccc1Nc1nc(C)cc(C)n1 | 9.3µM | . | . | .
Cc1ccc(C2C3=C(CC(C)(C)CC3=O)N(CCN3CCOCC3)C3=C2C(=O)CC(C)(C)C3)cc1 | ? | . | 11.7µM | .
Cc1cccc(C)c1OCc1nnc(SCC(=O)Nc2ccc(N3CCOCC3)cc2)o1 | . | . | . | .
COc1ccc(N2CCN(S(=O)(=O)CCNC(=O)COc3cccc(OC)c3)CC2)cc1 | ? | . | . | .
CC1CCCCN1S(=O)(=O)c1ccc(NC(=O)c2cccs2)cc1 (stereo unspecified) | ? | . | 15µM | .
CCS(=O)(=O)C1=NN2C(=N)/C(=C\c3ccc(OS(=O)(=O)c4ccccc4)c(OC)c3)C(=O)N=C2S1 | 9.3µM | . | ? | .
Cc1ccc(S(=O)(=O)N2CCC(C(=O)OCC(=O)N3CCCC3=O)CC2)cc1C | . | / | . | .
Cc1cc(C)c2nc(N3CCC(C(=O)N4CCCC4)CC3)sc2c1 | ? | . | 8.3µM | .
COc1ccc(C(=O)N2CCc3cc(OC)c(OC)cc3C2c2cccc([N+](=O)[O-])c2)cc1OC (stereo unspecified) | ? | . | 13µM | .
CN1CCN(C(=O)c2cccc(NS(=O)(=O)c3ccc(Br)cc3)c2)CC1 | . | / | . | .
CC(=O)CSc1nc2ccc(Nc3nc(N4CCOCC4)nc(N4CCOCC4)n3)cc2s1 | 6.6µM | . | ? | .
COc1ccc2cc(-c3cc(C(=O)OCC(=O)NC4CCS(=O)(=O)C4)c4ccccc4n3)ccc2c1 (stereo unspecified) | . | . | . | .
COc1ccc(N/N=C(/N=Nc2nc(C)cc(=O)[nH]2)c2ccccc2)cc1 | / | . | 1.7µM | ?
